Assay results from PubChem BioAssay (NCATS).
Inconclusive results are not listed. Entries that show only a call come without a potency. Activity calls are given as the source filed them. Unless noted, calls come from the whole dose curve; as a rule, active = well fitted curve in the direction sought with a large enough effect in the repeat runs; inconclusive = weak or mixed curves; inactive = no such curve, though single readings can be large; an effect the other way counts as inactive or inconclusive.

Assays:
[1] = molecular target: Rap guanine nucleotide exchange factor 3 (Homo sapiens) (UniProt O95398); assay: Confirmatory qHTS for antagonist of cAMP-regulated guanine nucleotide exchange factor 3 (EPAC1) (AID 1645880; active = well fitted curve in the direction sought with a large enough effect; an effect the other way counts as inactive or inconclusive; note: nearly all actives have a fitted effect of over 55% in size)
In short: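 Released BODIPY-GDP fluoresces less than Rap1-bound BODIPY-GDP; the signal is followed at 480/540 nm at 5-min intervals over 30 min, after 5 min at room temperature. Reactions contain 100 nM EPAC1, 250 nM RAP1B-BODIPY-GDP and 50 uM GDP; results are normalized to ATA and DMSO.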

[2] = molecular target: Rap guanine nucleotide exchange factor 3 (Homo sapiens) (UniProt O95398); assay: Confirmatory qHTS for agonist of cAMP-regulated guanine nucleotide exchange factor 3 (EPAC1) (AID 1645881; active = well fitted curve in the direction sought with a large enough effect; an effect the other way counts as inactive or inconclusive; note: nearly all actives have a fitted effect of over 75% in size)
[3] = molecular target: Rap guanine nucleotide exchange factor 4 (Homo sapiens) (UniProt Q8WZA2); assay: Confirmatory qHTS for agonist of cAMP-regulated guanine nucleotide exchange factor 4 (EPAC2) (AID 1645884; active = well fitted curve in the direction sought with a large enough effect; an effect the other way counts as inactive or inconclusive;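 note: nucleotide exchange releases bodipy-GDP from Rap1 and this lowers its fluorescence; nearly all actives have a fitted effect of over 65% in size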)
[4] = molecular target: Cytochrome P450 2D6 (Homo sapiens) (UniProt P10635); assay: Cytochrome P450 family 2 subfamily D member 6 (CYP2D6) small molecule antagonists: luciferase biochemical (cell-free) qHTS assay (AID 1645840); note: nearly all actives have a fitted effect of over 55% in size
In short: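 P450-Glo CYP2D6 system: proluciferin substrate converted by enzyme to luciferin, read by luminescence proportional to activity. Enzyme-substrate mix with compound 10 min at room temperature, then NADPH regeneration 1 h before detection reagent.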

[5] = molecular target: Cytochrome P450 2C9 (Homo sapiens) (UniProt P11712); assay: Cytochrome P450 family 2 subfamily C member 9 (CYP2C9) small molecule antagonists: luciferase biochemical (cell-free) qHTS assay (AID 1645842); note: nearly all actives have a fitted effect of over 55% in size
In short: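 P450-Glo CYP2C9 system: proluciferin substrate with enzyme in mix containing 0.4% BSA, 10 min at room temperature, then NADPH regeneration solution added and incubated 1 h at 37C. Detection reagent stopped reaction; luminescence read after 20 min as RLU.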

[6] = Primary qHTS for inhibitors of nuclear receptor binding SET domain protein 2 (NSD2) in an isogenic RCH-ACV NSD2 p.E1099K mutant (9B) (AID 1645876; active = well fitted curve in the direction sought with a large enough effect; an effect the other way counts as inactive or inconclusive; note: nearly all actives have a fitted effect of over 70% in size)
[7] = molecular target: N-terminal Xaa-Pro-Lys N-methyltransferase 1 (Homo sapiens) (UniProt Q9BV86); assay: Confirmatory qHTS for Inhibitors of N-terminal methyltransferase 1 (NTMT1): MTaseGlo Assay (AID 1645874; active = well fitted curve in the direction sought with a large enough effect; an effect the other way counts as inactive or inconclusive; note: nearly all actives have a fitted effect of over 65% in size)
In short: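 SPKRIA peptide at 1 uM was methylated by 125 nM NTMT1 using 100 uM SAM over 30 min at room temperature, following a 15 min compound preincubation. Product SAH was detected luminescently.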

[8] = Primary qHTS for inhibitors of nuclear receptor binding SET domain protein 2 (NSD2) in an RCH-ACV wild type WT cells (2C) (AID 1645877; active = well fitted curve in the direction sought with a large enough effect; an effect the other way counts as inactive or inconclusive; note: nearly all actives have a fitted effect of over 70% in size)
Potency is the fitted concentration of half-maximal effect.

Rap guanine nucleotide exchange factor 3 (Homo sapiens), sequence (O95398 whole entry, looked up): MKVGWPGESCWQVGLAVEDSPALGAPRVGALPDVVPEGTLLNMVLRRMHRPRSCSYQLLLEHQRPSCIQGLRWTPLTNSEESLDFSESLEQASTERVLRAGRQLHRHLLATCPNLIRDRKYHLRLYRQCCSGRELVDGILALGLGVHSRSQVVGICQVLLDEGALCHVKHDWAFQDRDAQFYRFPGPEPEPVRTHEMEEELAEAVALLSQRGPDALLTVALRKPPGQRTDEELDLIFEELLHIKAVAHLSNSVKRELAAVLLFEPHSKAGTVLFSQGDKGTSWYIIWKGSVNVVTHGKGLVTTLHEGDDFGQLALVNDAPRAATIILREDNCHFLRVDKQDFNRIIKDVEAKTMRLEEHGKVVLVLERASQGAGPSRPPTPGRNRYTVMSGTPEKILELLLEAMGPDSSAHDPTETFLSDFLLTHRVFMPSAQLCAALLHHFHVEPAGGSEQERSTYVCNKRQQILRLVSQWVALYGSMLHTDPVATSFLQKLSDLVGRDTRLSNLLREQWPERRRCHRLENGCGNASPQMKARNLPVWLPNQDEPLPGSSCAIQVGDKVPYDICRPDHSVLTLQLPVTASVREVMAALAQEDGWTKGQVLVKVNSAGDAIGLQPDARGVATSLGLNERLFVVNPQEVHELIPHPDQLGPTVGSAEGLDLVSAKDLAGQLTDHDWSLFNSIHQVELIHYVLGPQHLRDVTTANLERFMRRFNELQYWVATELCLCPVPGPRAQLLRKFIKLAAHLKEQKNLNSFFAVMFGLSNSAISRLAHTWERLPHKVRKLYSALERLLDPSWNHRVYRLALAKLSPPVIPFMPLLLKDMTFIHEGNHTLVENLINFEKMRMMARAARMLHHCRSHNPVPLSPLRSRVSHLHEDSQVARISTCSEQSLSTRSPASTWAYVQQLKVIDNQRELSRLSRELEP
Cytochrome P450 2C9 (Homo sapiens), sequence (P11712 whole entry, looked up): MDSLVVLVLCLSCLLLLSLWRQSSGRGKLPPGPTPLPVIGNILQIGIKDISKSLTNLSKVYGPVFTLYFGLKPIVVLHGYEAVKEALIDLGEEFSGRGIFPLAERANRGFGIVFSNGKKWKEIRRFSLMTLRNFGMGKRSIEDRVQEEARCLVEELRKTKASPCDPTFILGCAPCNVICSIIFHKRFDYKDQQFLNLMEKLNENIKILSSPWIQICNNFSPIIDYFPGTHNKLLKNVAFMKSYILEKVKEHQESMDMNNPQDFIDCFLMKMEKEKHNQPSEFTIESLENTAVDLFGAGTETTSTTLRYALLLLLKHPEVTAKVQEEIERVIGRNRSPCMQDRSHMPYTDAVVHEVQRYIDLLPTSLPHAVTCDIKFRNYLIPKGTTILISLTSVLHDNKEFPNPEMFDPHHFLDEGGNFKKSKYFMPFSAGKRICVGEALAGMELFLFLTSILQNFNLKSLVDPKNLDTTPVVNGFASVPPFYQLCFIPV
Cytochrome P450 2D6 (Homo sapiens), sequence (P10635 whole entry, looked up): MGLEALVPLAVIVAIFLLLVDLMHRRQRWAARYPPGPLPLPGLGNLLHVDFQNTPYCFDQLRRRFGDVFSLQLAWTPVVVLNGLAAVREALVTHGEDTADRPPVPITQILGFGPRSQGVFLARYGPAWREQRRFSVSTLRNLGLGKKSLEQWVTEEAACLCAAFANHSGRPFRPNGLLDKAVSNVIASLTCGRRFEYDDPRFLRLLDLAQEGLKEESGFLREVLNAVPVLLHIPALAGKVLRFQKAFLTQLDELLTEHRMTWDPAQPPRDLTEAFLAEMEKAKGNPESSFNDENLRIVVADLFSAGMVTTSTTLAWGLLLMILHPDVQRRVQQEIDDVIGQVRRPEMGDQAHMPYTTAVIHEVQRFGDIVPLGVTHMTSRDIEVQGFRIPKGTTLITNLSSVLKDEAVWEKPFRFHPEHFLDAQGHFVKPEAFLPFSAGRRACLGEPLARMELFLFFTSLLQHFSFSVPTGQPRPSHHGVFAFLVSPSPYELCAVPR
Rap guanine nucleotide exchange factor 4 (Homo sapiens), sequence (Q8WZA2 whole entry, looked up): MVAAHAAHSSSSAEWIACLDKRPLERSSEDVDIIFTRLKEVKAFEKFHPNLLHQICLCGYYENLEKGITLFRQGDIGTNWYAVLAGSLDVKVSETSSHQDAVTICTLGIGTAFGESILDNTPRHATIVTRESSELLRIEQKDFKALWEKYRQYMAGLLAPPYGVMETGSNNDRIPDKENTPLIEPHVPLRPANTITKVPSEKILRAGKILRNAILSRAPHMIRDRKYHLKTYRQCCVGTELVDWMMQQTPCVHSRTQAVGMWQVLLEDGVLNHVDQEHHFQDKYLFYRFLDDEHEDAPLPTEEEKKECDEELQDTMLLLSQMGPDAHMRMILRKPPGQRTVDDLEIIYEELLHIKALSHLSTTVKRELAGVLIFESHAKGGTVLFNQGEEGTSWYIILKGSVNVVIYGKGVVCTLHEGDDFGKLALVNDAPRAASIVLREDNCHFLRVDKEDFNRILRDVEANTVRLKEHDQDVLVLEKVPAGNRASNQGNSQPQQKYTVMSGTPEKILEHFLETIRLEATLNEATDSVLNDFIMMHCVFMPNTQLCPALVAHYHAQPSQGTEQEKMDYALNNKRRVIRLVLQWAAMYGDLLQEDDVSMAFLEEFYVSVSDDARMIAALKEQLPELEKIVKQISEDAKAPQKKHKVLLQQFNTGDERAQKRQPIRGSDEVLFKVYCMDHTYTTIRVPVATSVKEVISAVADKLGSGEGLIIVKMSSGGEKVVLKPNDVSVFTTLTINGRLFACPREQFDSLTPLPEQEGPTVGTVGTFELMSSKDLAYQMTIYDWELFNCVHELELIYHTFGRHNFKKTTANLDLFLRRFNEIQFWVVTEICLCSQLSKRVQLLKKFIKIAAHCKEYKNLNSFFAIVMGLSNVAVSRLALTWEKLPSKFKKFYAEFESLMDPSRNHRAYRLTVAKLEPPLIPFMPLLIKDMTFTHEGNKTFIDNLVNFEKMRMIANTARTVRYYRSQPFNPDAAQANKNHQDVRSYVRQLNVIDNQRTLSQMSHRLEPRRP
N-terminal Xaa-Pro-Lys N-methyltransferase 1 (Homo sapiens), sequence (Q9BV86 whole entry, looked up): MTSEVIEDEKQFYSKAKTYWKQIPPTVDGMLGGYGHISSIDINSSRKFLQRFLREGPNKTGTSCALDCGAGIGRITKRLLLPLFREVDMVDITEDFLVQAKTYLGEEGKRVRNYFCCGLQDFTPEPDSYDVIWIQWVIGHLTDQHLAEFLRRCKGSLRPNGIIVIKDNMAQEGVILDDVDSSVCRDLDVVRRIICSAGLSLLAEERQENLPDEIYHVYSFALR

## Nc1ccc2cc3ccc(N)cc3nc2c1
[1]
  Potency: inactive
[2]
  Potency: 17.7 µM (active)
[3]
  Potency: 22.3 µM (active)

## CCC(=O)O[C@H]1[C@H](O[C@@H]2[C@@H](C)[C@H](O[C@H]3C[C@@](C)(OC)[C@@H](O)[C@H](C)O3)[C@@H](C)C(=O)O[C@H](CC)[C@@](C)(O)[C@H](O)[C@@H](C)C(=O)[C@H](C)C[C@@]2(C)O)O[C@H](C)C[C@@H]1N(C)C
[1]
  Potency: 12.5 µM (active)
[2]
  Potency: inactive
[3]
  Potency: inactive

## CCOC(=O)O[C@]1(C(=O)OCCl)CC[C@H]2[C@@H]3CCC4=CC(=O)C=C[C@]4(C)[C@H]3[C@@H](O)C[C@@]21C
[4]
  Potency: inactive
[5]
  Potency: inactive
[6]
  Potency: inactive

## Cc1cc(C(C)(C)C)c(O)c(C(C)(C)C)c1
[4]
  Potency: inactive
[5]
  Potency: inactive

## NS(=O)(=O)c1cc(C(=O)NN2C[C@H]3[C@H]4CCC(C4)[C@H]3C2)ccc1Cl
[4]
  Potency: inactive
[5]
  Potency: inactive

## O=C(OCC(O)CO)c1ccccc1Nc1ccnc2c(C(F)(F)F)cccc12 (configuration not stated)
[4]
  Potency: 11 µM (active)
[5]
  Potency: 6.17 µM (active)

## CCOC(=O)NNc1ccc(N(CC)CC(C)O)nn1 (configuration not stated)
[4]
  Potency: inactive
[5]
  Potency: inactive
[6]
  Potency: inactive

## O=C(O)Cc1ccc(OCCNC[C@H](O)c2ccccc2)cc1
[4]
  Potency: inactive
[5]
  Potency: inactive

## CO/N=C(/C(=O)N[C@@H]1C(=O)N2C(C(=O)O)=C(Cn3nnc(C)n3)CS[C@H]12)c1csc(N)n1
[4]
  Potency: inactive
[5]
  Potency: inactive

## O=C(CCCCCCCCC#CI)Oc1ccccc1
[4]
  Potency: 5.42 µM (active)
[5]
  Potency: 16.2 µM (active)

## Cc1ccc(Cl)c(OCC(O)CNC(C)(C)C)c1 (configuration not stated)
[4]
  Potency: 1.74 µM (active)
[5]
  Potency: inactive
[6]
  Potency: inactive

## O=C1OC2(c3ccccc31)c1cc(I)c(O)c(I)c1Oc1c2cc(I)c(O)c1I
[4]
  Potency: 17.4 µM (active)
[5]
  Potency: 19.5 µM (active)
[7]
  Potency: 1.9 µM (active)

## C=CCNc1nc(NCC=C)nc(N2CCN(C(c3ccc(F)cc3)c3ccc(F)cc3)CC2)n1
[4]
  Potency: inactive
[5]
  Potency: inactive

## Cc1nc2n(c(=O)c1CCN1CCC(C(=O)c3ccc(F)cc3)CC1)CCS2
[4]
  Potency: 0.275 µM (active)
[5]
  Potency: inactive

## Cc1cccc(N(C)C(=S)Oc2ccc3c(c2)C2CCC3C2)c1 (configuration not stated)
[4]
  Potency: inactive
[5]
  Potency: 7.76 µM (active)
[6]
  Potency: inactive

## COc1ccc2nc(SCc3ncc(C)c(OC)c3C)[nH]c2c1
[4]
  Potency: 12.3 µM (active)
[5]
  Potency: inactive

## O=C(C1CCCCC1)N1CC(=O)N2CCCc3ccccc3C2C1 (configuration not stated)
[4]
  Potency: inactive
[5]
  Potency: 6.17 µM (active)

## CCCCNc1ccc(C(=O)OCCN(CC)CC)cc1
[4]
  Potency: 3.47 µM (active)
[5]
  Potency: inactive
[6]
  Potency: inactive

## C1N2CN3CN1CN(C2)C3
[4]
  Potency: inactive
[5]
  Potency: inactive

## C/C(=C(/OCCOc1ccc(Cl)cc1)c1ccc(Cl)cc1Cl)n1ccnc1
[4]
  Potency: 0.871 µM (active)
[5]
  Potency: 0.55 µM (active)

## CNC[C@H](O)[C@@H](O)[C@H](O)[C@H](O)CO
[4]
  Potency: inactive
[5]
  Potency: inactive

## CC(=O)O[C@@H]1C(=O)O[C@@H]2[C@H]1OC(=O)[C@@H]2OC(C)=O
[4]
  Potency: inactive
[5]
  Potency: inactive

## CC[N+]1(CC)CCC(=C(c2ccccc2)c2ccccc2)C1C (configuration not stated)
[4]
  Potency: 1.74 µM (active)
[5]
  Potency: inactive

## C[C@@H](O[C@H]1OCCN(Cc2n[nH]c(=O)[nH]2)[C@H]1c1ccc(F)cc1)c1cc(C(F)(F)F)cc(C(F)(F)F)c1
[4]
  Potency: 20.4 µM (active)
[5]
  Potency: 12.1 µM (active)

## COc1cc(OC)nc(O[C@H](C(=O)O)C(OC)(c2ccccc2)c2ccccc2)n1
[4]
  Potency: inactive
[5]
  Potency: inactive

## Nc1nc2ccccc2n1Cc1ccc(F)cc1
[4]
  Potency: 0.0977 µM (active)
[5]
  Potency: inactive

## CN1CCC(N(Cc2cccs2)c2ccccc2)CC1
[4]
  Potency: 0.49 µM (active)
[5]
  Potency: inactive

## CO/N=C(/C(=O)N[C@@H]1C(=O)N2C(C(=O)OCOC(=O)C(C)(C)C)=C(C)CS[C@H]12)c1csc(N)n1
[4]
  Potency: inactive
[5]
  Potency: 17.4 µM (active)

## NC(=O)NS(=O)(=O)c1ccc(Cl)cc1
[4]
  Potency: inactive
[5]
  Potency: inactive

## CC(CC1c2ccccc2CCc2ccccc21)CN(C)C (configuration not stated)
[4]
  Potency: 0.246 µM (active)
[5]
  Potency: inactive

## Cc1ccc(CCn2c3c(c4cc(Cl)ccc42)CN(C)CC3)cn1
[4]
  Potency: 2.19 µM (active)
[5]
  Potency: inactive

## CCCN(CCC)C(=O)C(CCC(=O)OCCCN1CCN(CCOC(=O)Cc2c(C)n(C(=O)c3ccc(Cl)cc3)c3ccc(OC)cc23)CC1)NC(=O)c1ccccc1 (configuration not stated)
[4]
  Potency: 7.76 µM (active)
[5]
  Potency: 3.47 µM (active)

## CO/N=C(/C(=O)N[C@@H]1C(=O)N2C(C(=O)[O-])=C(C[n+]3ccn4ncccc43)CS[C@H]12)c1nsc(N)n1
[4]
  Potency: inactive
[5]
  Potency: inactive

## CNC(=O)c1cnn(-c2nc(N)c3ncn([C@@H]4O[C@H](CO)[C@@H](O)[C@H]4O)c3n2)c1
[4]
  Potency: inactive
[5]
  Potency: inactive

## CO[C@]1(NC(=O)CSC(F)F)C(=O)N2C(C(=O)O)=C(CSc3nnnn3CCO)CO[C@H]21
[4]
  Potency: inactive
[5]
  Potency: inactive

## CCOC(=O)OCC/C(SC(=O)OCC)=C(\C)N(C=O)Cc1cnc(C)nc1N
[4]
  Potency: 2.16 µM (active)
[5]
  Potency: inactive

## O=C(O)CNC(=O)CNC(=O)CNC(=O)CSC(=O)c1ccccc1
[4]
  Potency: inactive
[5]
  Potency: inactive

## Nc1cc(C(F)(F)F)ccc1S
[4]
  Potency: 15.5 µM (active)
[5]
  Potency: 1.38 µM (active)
[7]
  Potency: inactive
[6]
  Potency: 9.44 µM (active)
[8]
  Potency: 15 µM (active)

## CCc1cc(S(=O)(=O)O)c2cc(C(C)C)cccc1-2
[4]
  Potency: inactive
[5]
  Potency: inactive

## CC(C)C[C@@H]1[C@H](c2ccccc2)OC(=O)N1CCCN1CCCCCC1
[4]
  Potency: 0.776 µM (active)
[5]
  Potency: inactive

## c1ccc(C(O[C@H]2CCCN(CCc3ccc4c(c3)OCO4)C2)c2ccccc2)cc1
[4]
  Potency: 0.0123 µM (active)
[5]
  Potency: 24.5 µM (active)

## CC(NC(CCc1ccccc1)C(=O)O)C(=O)N1C(=O)N(C)CC1C(=O)O (configuration not stated)
[4]
  Potency: inactive
[5]
  Potency: inactive
[6]
  Potency: inactive
[8]
  Potency: inactive

## CCn1ccc(NS(=O)(=O)c2ccc(N)cc2)nc1=O
[4]
  Potency: inactive
[5]
  Potency: inactive
[6]
  Potency: inactive
[8]
  Potency: inactive

## CC(NCCC(c1ccccc1)c1ccccc1)c1ccccc1 (configuration not stated)
[4]
  Potency: 0.0871 µM (active)
[5]
  Potency: 13.8 µM (active)
[6]
  Potency: 18.8 µM (active)
[8]
  Potency: 18.8 µM (active)

## O=c1[nH]c(=O)n([C@H]2O[C@H](CO)[C@@H](O)[C@@H]2O)cc1/C=C\Br
[4]
  Potency: inactive
[5]
  Potency: inactive
[6]
  Potency: inactive
[8]
  Potency: inactive

## CC(CC(C#N)(c1ccccc1)C(C)C)N(C)C (configuration not stated)
[4]
  Potency: 8.71 µM (active)
[5]
  Potency: inactive
[6]
  Potency: inactive
